# In PubChem BioAssay (NCI):
# Compounds without any hit were thinned out: in the full panel of roughly 79,000, 15% have a hit. A number with no mark means an inactive call. Calls of active or inactive are those of the source. No stated cut-off is given here; in the data, active means growth inhibition above about 70%; inactive means the rest.
# Assays:
# [1] = NCI Yeast Anticancer Drug Screen. Data for the rad50 strain (AID 155);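 further: 0% = growth of vehicle-only cultures of the same strain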; conditions: S. cerevisiae rad50 strain growth inhibition, active compounds read high
# Method in brief: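 Readout: growth inhibition relative to vehicle-treated cultures. Compound exposure was carried out in a genetically defined yeast strain deficient in DNA damage repair.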
# [2] = NCI Yeast Anticancer Drug Screen. Data for the mec2-1 strain (AID 157); conditions: S. cerevisiae mec2-1 strain, active compounds read high
# Method in brief: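 Readout is yeast growth inhibition, normalised to vehicle-treated controls, in the mec2-1 strain exposed to compound.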
# [3] = NCI Yeast Anticancer Drug Screen. Data for the sgs1 mgt1 strain (AID 161);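 further: 0% = growth of cultures given vehicle only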; conditions: S. cerevisiae sgs1 mgt1 strain, active compounds read high
# Method in brief: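 Yeast cells carrying a defined DNA-repair defect were exposed to test compounds. Growth inhibition was measured relative to vehicle-treated controls.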
# [4] = NCI Yeast Anticancer Drug Screen. Data for the cln2 rad14 strain (AID 165);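 further: 0% = growth equal to vehicle treated cultures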; conditions: S. cerevisiae cln2 rad14 strain, active compounds read high
# Method in brief: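 Relative to vehicle controls, growth inhibition of compound-treated cln2 rad14 yeast was recorded.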
# [5] = NCI Yeast Anticancer Drug Screen. Data for the bub3 strain (AID 167); conditions: S. cerevisiae bub3 mutant strain, active compounds read high
# Method in brief: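 Readout: yeast growth inhibition, expressed relative to vehicle-only wells. The test organism is a mutant strain from a panel with lesions in DNA repair or checkpoint genes.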
# [6] = NCI Yeast Anticancer Drug Screen. Data for the mlh1 rad18 strain (AID 175); conditions: S. cerevisiae mlh1 rad18 strain growth inhibition, active compounds read high
# Method in brief: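 Test agents were incubated with a yeast strain of defined genotype (DNA damage repair defect). Inhibition of growth was derived by comparison with vehicle-exposed cultures.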
# [7] = at 5.0 µM (retest, dose inferred, filed as 0.5)
# [8] = at 50.0 µM (retest, dose inferred, filed as 5.0)
Structure (SMILES),"growth inhibition [1, 7]","growth inhibition [1, 8]",growth inhibition ([1]; at 50.0 µM),"growth inhibition [2, 7]","growth inhibition [2, 8]",growth inhibition ([2]; at 50.0 µM),"growth inhibition [3, 7]","growth inhibition [3, 8]",growth inhibition ([3]; at 50.0 µM),"growth inhibition [4, 7]","growth inhibition [4, 8]",growth inhibition ([4]; at 50.0 µM),"growth inhibition [5, 7]","growth inhibition [5, 8]",growth inhibition ([5]; at 50.0 µM),"growth inhibition [6, 7]","growth inhibition [6, 8]",growth inhibition ([6]; at 50.0 µM)
O=C1CCCC/C1=C(\Br)I,35%,99% (active),89.1% (active),31%,100% (active),92.3% (active),28%,100% (active),91.2% (active),19%,93% (active),91.4% (active),45%,100% (active),89.1% (active),31%,99% (active),93% (active)
C1=NCCN=Cc2ccccc2NCCNc2ccccc21,3%,2%,55.2%,6%,-20%,58.6%,4%,41%,74.8% (active),15%,23%,53.5%,6%,6%,43.5%,-3%,-2%,69%
CCN(CC)CCCNc1nccc2c(C)c3[nH]c4ccncc4c3cc12,41%,54%,59.4%,18%,33%,-2%,38%,43%,-1.7%,19%,23%,10.1%,24%,22%,-6.45%,48%,64%,-36.5%
CCC1(C)CCC2(C)C(CCC3C4(C)CCCC32OC4=O)C1 (configuration not stated),16%,93% (active),97.5% (active),-2%,96% (active),94.3% (active),2%,97% (active),96.8% (active),-9%,92% (active),91.9% (active),15%,98% (active),96.2% (active),-10%,92% (active),92.2% (active)
CCOP(=O)(OCC)/C(=C\NC(=S)N=Nc1c(O)[nH]c2ccccc12)C(=O)OC,29%,81% (active),19.6%,4%,89% (active),11.2%,6%,83% (active),7.85%,2%,67%,46.1%,-8%,62%,13.8%,5%,84% (active),14.6%
CC[N+]1=C(/C=C\c2cc(C)c3cccnc3c2O)C(C)(C)c2ccccc21,0%,98% (active),53.9%,-2%,98% (active),48.7%,-6%,98% (active),48.1%,-4%,98% (active),77% (active),-5%,98% (active),93.2% (active),0%,97% (active),51.7%
Clc1ccc2oc(N3CCCCC3)nc2c1,4%,7%,98.8% (active),-3%,-3%,99.2% (active),2%,6%,99% (active),2%,6%,98.2% (active),8%,15%,99.2% (active),4%,11%,98.7% (active)
Cn1cc(C2=CC(=O)C=CC2=O)c2ccccc21,0%,97% (active),98.1% (active),8%,99% (active),98.6% (active),4%,98% (active),98.8% (active),-2%,98% (active),98.2% (active),-4%,97% (active),98.2% (active),2%,98% (active),98.5% (active)
O=[N+]([O-])c1cc(CN(CCO)CCO)c(O)c2ncccc12,99% (active),99% (active),99.1% (active),98% (active),100% (active),94% (active),96% (active),100% (active),99% (active),97% (active),99% (active),91.3% (active),95% (active),99% (active),95.7% (active),96% (active),99% (active),97.2% (active)
